# Assay outcomes from PubChem BioAssay.
# A selection: hits, their analogues and other compounds. The true share with any hit is near 2%.
# CHRM4 agonist – human M4 muscarinic receptor agonists, primary screen, CHO-K1 cells, Fluo-8 calcium fluorescence. CHO-K1 hM4/Gqi5; vehicle 0%, full acetylcholine response 100%. activation, % at 3 µM. 360,000 tested, 0.14% active;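 active = activation above the run mean over all test wells plus 3 SD, cut at about 32% in these data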;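 note: peak over basal fluorescence ratio per well then scaled between controls; 0% = DMSO wells and 100% = acetylcholine at EC100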
# Target sequence (P08173 whole entry, looked up): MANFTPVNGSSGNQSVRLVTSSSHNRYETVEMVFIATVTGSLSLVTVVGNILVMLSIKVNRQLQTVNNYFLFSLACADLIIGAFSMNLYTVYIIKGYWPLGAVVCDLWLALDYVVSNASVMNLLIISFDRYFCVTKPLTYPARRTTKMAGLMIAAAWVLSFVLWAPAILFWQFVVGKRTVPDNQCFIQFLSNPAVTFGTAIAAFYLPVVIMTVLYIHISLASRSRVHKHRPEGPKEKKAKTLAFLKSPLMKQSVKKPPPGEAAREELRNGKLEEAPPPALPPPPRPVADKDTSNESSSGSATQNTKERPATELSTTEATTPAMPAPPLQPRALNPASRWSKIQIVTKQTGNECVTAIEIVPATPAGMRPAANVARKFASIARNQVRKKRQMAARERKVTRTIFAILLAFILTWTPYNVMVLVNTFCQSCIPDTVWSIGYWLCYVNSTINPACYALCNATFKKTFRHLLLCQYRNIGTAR
# CHO-K1 Ca PAM – nonselective calcium activators in parental CHO-K1 cells, primary screen, counter-screen for M1 PAM project, cell-based, Fluo-8 calcium fluorescence, full deck, 1536-well | ATP EC20; 0% at ATP EC20, 100% at ATP max | activation, % at 3 µM | 360,000 tested, 0.02% active;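 active = activation above the run cutoff, the mean activation of all test compounds plus 3 SD, cut at about 40% in these data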;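 note: peak over basal fluorescence ratio in a 140 s read after ATP addition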
# M4 PAM – human M4 muscarinic receptor positive allosteric modulators, primary screen, CHO-K1 cells, Fluo-8 calcium fluorescence; 360,000 tested, 0.4% active; activation, % at 3 µM; CHO-K1 hM4/Gqi5, ACh EC20; 0% = ACh EC20, 100% = maximal ACh;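 active = activation above its plate's cutoff, the mean activation of sample wells plus 3 SD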
# M4 antag – human M4 muscarinic receptor antagonists, primary screen, CHO cells, Fluo-8 calcium fluorescence; Muscarinic acetylcholine receptor M4 (Homo sapiens), P08173; CHO-hM4 cells, ACh EC80; inhibition, % at 3 µM; 360,000 tested, 0.73% active; AID 624125, 2012;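 active = inhibition above its plate's cutoff, the mean inhibition of sample wells plus 3 SD, cut at about 27% in these data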;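 note: 0% = acetylcholine EC80 with DMSO and 100% = DMSO without agonist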
# CHO-K1 Ca ag – counter-screen for M1 agonists: effect in parental CHO-K1 cells. Fluo-8 calcium fluorescence; scaled to maximal ATP response, vehicle zero. activation, % at 3 µM. 360,000 tested, 0.48% active; in the data active = activation above about 15%;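 note: untransfected CHO-K1 host cells lacking M1 receptor as counterscreen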
# CHO-K1 Ca antag – M1 antagonist counterscreen hit in parental CHO-K1 cells; 360,000 tested, 0.6% active; ATP-induced calcium, Fluo-8 fluorescence; inhibition, % at 3 µM; AID 602250;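 active = inhibition above a per-plate cutoff, the plate's mean sample inhibition plus 3 SD, cut at about 24% in these data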;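 note: 0% = DMSO plus EC80 ATP and 100% = DMSO alone without ATP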
# Active calls of the source: *.
SMILES,CHRM4 agonist,CHO-K1 Ca PAM,M4 PAM,M4 antag,CHO-K1 Ca ag,CHO-K1 Ca antag
CC1CCCC(C)N1/N=C/c1cccc([N+](=O)[O-])c1 (stereo not drawn),1,31,4,-12,1,-21
Cc1cc(C(=O)Nc2cccc(C(=O)O)c2)c(C)o1,1,-11,-2,6,0,-5
CCOc1ccc(NC(=O)c2ccc(Cn3nc(C)cc3C)o2)cc1,2,7,-5,5,2,-7
Cc1cc(F)ccc1NCc1ccc([N+](=O)[O-])cc1,-2,2,-8,4,21*,-9
CC(=O)Nc1ccc(-n2nnnc2SCC(=O)Nc2cccc(NC(=O)c3ccco3)c2)cc1,2,1,4,26*,1,-15
CC(=O)Nc1ccc(NC(=O)c2csc([C@@H]3C[C@H](O)[C@@H](CO)O3)n2)cc1,-1,12,2,-4,6,-5
Cn1c(=O)[nH]c(=O)c2c1nc(N1CCCCCC1)n2Cc1cccc2ccccc12,0,4,11,1,0,4
COc1cccc(N2CCN(CC(=O)Nc3ccc(-n4cnnn4)cc3)CC2)c1,1,-2,6,0,0,-11
Cn1c(CCNC(=O)c2ccco2)nc2cc(NC(=O)c3ccccc3)ccc21,5,5,-1,-1,3,-8
Cc1ccc([N+](=O)[O-])c2cccnc12,1,20,-7,1,1,-2
N#Cc1ccsc1NC(=O)c1cnccn1,1,-3,6,-18,0,-7
CCCC(=O)N1CCCC1(C)C(=O)Nc1ccc2cn[nH]c2c1 (stereo not drawn),0,-19,-7,-5,0,22
O=S(=O)(Nc1cccc2cccnc12)c1ccc(S(=O)(=O)N2CCCC2)cc1,3,6,-22,31*,2,-7
O[Si](CCCN1CCCCC1)(c1ccc(F)cc1)C1CCCCC1 (stereo not drawn),5,15,-19,90*,2,-1
Cc1ccc2occ(/C=N/NC(=O)c3ccncc3)c(=O)c2c1,2,20,20*,3,1,-2
COc1ccc(-c2[nH]ncc2Oc2ccccc2OC)c(O)c1,2,4,19*,-19,1,-15
NC(=O)c1ccsc1NC(=O)COC(=O)CSc1ccc(Cl)cc1,16,-15,-18,16,9,24*
O=C(CCn1c(=O)oc2ccccc21)NCc1ccc2c(c1)OCO2,1,23,5,-16,0,-8
Cc1sc2nc(N3CCOCC3)[nH]c(=O)c2c1-c1ccccc1,1,2,9,1,1,-10
CC1(C(=O)NS(=O)(=O)c2ccc(Cl)cc2)CCN1C(=O)C1(c2ccccc2)CCCC1 (stereo not drawn),-1,-3,2,4,1,-6
O=C(OCCN1CCCC1)C1(c2ccccc2)CCCC1,2,21,-23,94*,1,-1
COc1cccc(-c2c(C(=O)N/N=C/c3cccs3)nnn2-c2nonc2N)c1,8,19,3,-9,32*,-19
CC(=O)Nc1ccc2c(c1)C(=Nc1cccc(C)c1)c1ccccc1-2,2,25,16*,-13,1,-7
N#Cc1ccc(OCC(=O)OCC(=O)Nc2sccc2C(N)=O)cc1,13,-9,-4,10,16*,-8
CCCCN(C(=O)CSc1c(C)c(C)cc(C)c1C)c1c(N)n(CCC)c(=O)[nH]c1=O,0,6,2,5,0,-8
COc1ccc(Cn2ccnc2)cc1Br,1,14,1,29*,2,-11
Cc1cc(C(=O)NC2CCCc3c2cnn3-c2ccc(C)c(C)c2)n(C)n1 (stereo not drawn),14,-26,-9,-2,13,25*
C/C(=N\NC(=O)Cn1c(-c2ccccn2)nc2ccccc21)c1ccccc1,10,-14,-8,-1,1,26*
COC(=O)CSc1nnc2n(C3CCCCC3)c(=O)c3c4c(sc3n12)CCCC4,3,3,-1,0,0,-13
COc1ccc(S(=O)(=O)N(C)CC(=O)NCc2ccco2)cc1Cl,2,-6,-4,5,1,6
